The results in this text go back to PubChem BioAssay (NCI).

Test systems include NCI-H226 lung; NCI-H322M lung; HOP-62 NSCLC; NCI-H460 lung; HOP-92 NSCLC; NCI-H522 lung; A549/ATCC NSCLC; 786-0 renal; COLO 205 colon.
Common to all, as to assay: NCI-60 one-dose screen, 48 h (100 = growth as untreated, 0 = no growth, -100 = all killed)
Common to all, as to settings: 10 µM unless noted

Compounds without any hit were thinned out: in the full panel of roughly 83,000, 20% have a hit.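 96-well plates, one dose, 48 hours. Percent growth reported; active if below 10.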 Values without a mark were called inactive. Calls of active or inactive are those of the source.

For the molecule `CC1[C@H]2[C@H](C[C@H]3[C@@H]4CC=C5c6sc(Nc7ccccc7F)nc6CC[C@]5(C)[C@H]4CC[C@@]32C)O[C@]12CC[C@@H](C)CO2` (stereo partly specified), the growth with NCI-H226 lung was -29.2% (active); in the experiment with NCI-H322M lung, -31.4% (active); with HOP-62 NSCLC, -62.4% (active); in the experiment with NCI-H460 lung, -62.6% (active); in the experiment with HOP-92 NSCLC it was -59.2% (active); in the experiment on NCI-H522 lung it was -66.5% (active). The growth in the experiment with A549/ATCC NSCLC was -63.5% (active); in the experiment on 786-0 renal, -82.1% (active); in the experiment with COLO 205 colon, -88.3% (active).

As to `C=C1CC[C@@H]2[C@]3(C)COC(c4cn[nH]c4-c4ccccc4)O[C@@H]3CC[C@@]2(C)[C@@H]1C/C=C1/C(=O)OCC1O` (stereo partly specified), the growth in the experiment with NCI-H226 lung was -30.6% (active); in the experiment on NCI-H322M lung, 83.7%; in the experiment with HOP-62 NSCLC, 63.8%; in the experiment with NCI-H460 lung, 18%; in the experiment with HOP-92 NSCLC, -12.4% (active); with NCI-H522 lung it was 1.15% (active). In addition, the growth with A549/ATCC NSCLC is 56.1%; in the experiment on 786-0 renal, -72.8% (active); in the experiment with COLO 205 colon, -10.8% (active).

With `O=C(c1ccc(OCCN2CCOCC2)cc1)C1[C@H](c2ccc(Cl)cc2)[C@@H](c2ccccc2)NC12C(=O)Nc1ccc(Br)cc12` (stereo partly specified), the growth in the experiment with NCI-H226 lung is 44%; in the experiment on NCI-H322M lung, 53.8%; with HOP-62 NSCLC, 60.6%; in the experiment on NCI-H460 lung, 6.73% (active); with HOP-92 NSCLC it was -15.1% (active); with NCI-H522 lung it was 10.3%. Moreover, the growth in the experiment with A549/ATCC NSCLC was 17.6%; in the experiment with 786-0 renal, -4.29% (active); with COLO 205 colon it was -39.3% (active).

For `COc1ccc(Cc2nn(CC(=O)N/N=C/c3ccc(F)cc3)c(=O)c3c(C)noc23)cc1`, the growth with NCI-H226 lung was 27.4%; in the experiment with NCI-H322M lung it was 37.1%; in the experiment with HOP-62 NSCLC, -53.1% (active); in the experiment with NCI-H460 lung, 13.3%; in the experiment on HOP-92 NSCLC, -20.5% (active); in the experiment on NCI-H522 lung it was 64.5%. Moreover, the values for the growth in the experiment on A549/ATCC NSCLC, in the experiment on 786-0 renal and with COLO 205 colon were 14%, -20.9% (active) and 59.3%, respectively.

Consider `C#CCOc1cc(N(CC)CC)ccc1C(C(=O)NC(C)(C)C)N(C(=O)C1CCc2cc(F)ccc2O1)c1cc(C)cc(C)c1` (stereo unspecified), for which the growth is 33.3% with NCI-H226 lung; 66.6% in the experiment with NCI-H322M lung; 52.4% with HOP-62 NSCLC; 30.4% in the experiment on NCI-H460 lung; 9.21% (active) with HOP-92 NSCLC; 19.6% in the experiment with NCI-H522 lung. Moreover, the growth was 36.1% in the experiment with A549/ATCC NSCLC, 36.3% in the experiment with 786-0 renal and 31.3% in the experiment with COLO 205 colon.

For the molecule `COc1ccc(/C=C/c2nc3ccccc3n3c(-c4ccc(Cl)cc4)nnc23)cc1`, the growth is 95% with NCI-H226 lung; 104% in the experiment with NCI-H322M lung; 96.8% with HOP-62 NSCLC; 88.6% with NCI-H460 lung; 69.5% in the experiment with HOP-92 NSCLC; 64.2% in the experiment with NCI-H522 lung. Moreover, the growth in the experiment on A549/ATCC NSCLC was 90.4%; in the experiment on 786-0 renal, 88.8%; with COLO 205 colon it was 92.4%.

Regarding `COc1ccc(/C=N/NC(=O)Cn2nc(Cc3ccc(OC)cc3)c3onc(C)c3c2=O)cc1`, the growth in the experiment with NCI-H226 lung is 49.6%; in the experiment with NCI-H322M lung it was 59%; in the experiment with HOP-62 NSCLC it was 42.8%; in the experiment with NCI-H460 lung, 30.5%; with HOP-92 NSCLC, -20% (active); in the experiment with NCI-H522 lung it was 58.1%. Besides, the growth in the experiment with A549/ATCC NSCLC is 45.2%; in the experiment on 786-0 renal, -55.5% (active); with COLO 205 colon, 55.7%.

Consider `CC(=O)OCC1OC(OC2C(COC(C)=O)OC(n3cc(COc4ccc5ccc(=O)oc5c4)nn3)C(OC(C)=O)C2OC(C)=O)C(OC(C)=O)C(OC(C)=O)C1OC(C)=O` (stereo unspecified), for which the growth with NCI-H226 lung is 101%; in the experiment with NCI-H322M lung, 103%; in the experiment with HOP-62 NSCLC it was 103%; in the experiment on NCI-H460 lung, 108%; in the experiment with HOP-92 NSCLC it was 94.4%; in the experiment on NCI-H522 lung, 71.3%. For the same molecule, the results for the growth in the experiment with A549/ATCC NSCLC, in the experiment on 786-0 renal and with COLO 205 colon were 112%, 96.4% and 116%, respectively.

For `COc1cc2c(c(OC)c1OC)C(=O)CC(c1cccc(NC(=O)c3cc(NC(=O)[C@H](C)N)ccc3Cl)c1)O2` (stereo partly specified), the growth in the experiment with NCI-H226 lung was 48.9%; in the experiment on NCI-H322M lung, 81.2%; with HOP-62 NSCLC it was 79.1%; in the experiment with NCI-H460 lung it was 51.4%; in the experiment on HOP-92 NSCLC it was 17.9%; in the experiment with NCI-H522 lung, 1.34% (active). Further, the growth in the experiment on A549/ATCC NSCLC was 56%; with 786-0 renal, 45%; in the experiment with COLO 205 colon, 74.5%.

As to `COC(=O)/C=C/c1cccc2c1C(=O)NC(C)(c1cc3cc4ccccc4cc3oc1=O)N2` (stereo unspecified), the growth with NCI-H226 lung was 30.5%; in the experiment on NCI-H322M lung it was 68%; with HOP-62 NSCLC, 33.7%; in the experiment with NCI-H460 lung, 23.1%; in the experiment with HOP-92 NSCLC it was 47.1%; in the experiment with NCI-H522 lung, 52.9%. The growth in the experiment on A549/ATCC NSCLC is 26.9%; with 786-0 renal it was 83.9%; in the experiment on COLO 205 colon, 53%.

Take `C#CCOc1ccc(/C=N/Nc2nc(-c3cc4cc(OC)ccc4oc3=O)cs2)cc1OC`: the growth is 14.2% with NCI-H226 lung; 72.2% in the experiment on NCI-H322M lung; 71.9% in the experiment on HOP-62 NSCLC; 8.62% (active) in the experiment on NCI-H460 lung; -0.0146% (active) in the experiment with HOP-92 NSCLC; 42% in the experiment with NCI-H522 lung. Also, the results for the growth with A549/ATCC NSCLC, with 786-0 renal and in the experiment with COLO 205 colon were 10%, 74.2% and 63.6%, respectively.

For the molecule `COc1ccc(NC(=O)Nc2ccc(OCc3ccc(F)cc3)cc2)cc1`, the growth was 12.4% in the experiment with NCI-H226 lung; 65.8% with NCI-H322M lung; 44.5% in the experiment on HOP-62 NSCLC; 46% with NCI-H460 lung; 21.3% in the experiment with HOP-92 NSCLC; 65.1% in the experiment on NCI-H522 lung. The results for the growth with A549/ATCC NSCLC, with 786-0 renal and in the experiment on COLO 205 colon were 58.9%, 29.3% and 97.7%, respectively.

For `CCOC(=O)/C=C/c1cccc2c1C(=O)NC(C)(c1cc3cc(Br)ccc3oc1=O)N2` (stereo unspecified), the growth in the experiment with NCI-H226 lung was 43.3%; with NCI-H322M lung, 88%; in the experiment with HOP-62 NSCLC, 65.6%; in the experiment with NCI-H460 lung it was 46.1%; in the experiment with HOP-92 NSCLC, 40.2%; in the experiment with NCI-H522 lung it was 29.1%. Also, the growth was 40.1% in the experiment with A549/ATCC NSCLC, 59.4% in the experiment with 786-0 renal and 46.5% in the experiment with COLO 205 colon.

`Nc1nc(-c2ccccc2)c(N=Nc2ccc(Cl)cc2[N+](=O)[O-])s1`: the growth with NCI-H226 lung is 77.4%; with NCI-H322M lung it was 94.2%; with HOP-62 NSCLC, 90.9%; in the experiment with NCI-H460 lung, 105%; in the experiment on HOP-92 NSCLC, 68%; in the experiment with NCI-H522 lung, 82.7%. For the same molecule, the values for the growth in the experiment with A549/ATCC NSCLC, in the experiment with 786-0 renal and in the experiment with COLO 205 colon were 95.3%, 93.4% and 101%, respectively.
